In PubChem BioAssay (NCATS):
Records with an inconclusive call do not appear. Entries that show only a call come without a potency. Calls of active or inactive are those of the source. The call rests on the fitted dose curve; in most records, active means well fitted cell-killing curve with a large enough effect; inconclusive means small, poorly fitted or top-dose-only effect, or effect the other way; inactive means no such curve, though single readings can be large or run the other way.

assay: Viability qHTS for spleen associated tyrosine kinase inhibitor (SYKi) naive MV4-11 cells (AID 1963823); settings: MV4-11 AML viability, CellTiter-Glo luminescence, 72 h; series mostly up to 45 µM; further: nearly all actives have a fitted effect of over 40% in size
In short: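 In this viability screen, compounds acted on SYK inhibitor naive MV4-11 cells for three days (72 hr, 37 C). Remaining viable cells were measured by CellTiter-Glo luminescence following a 10 min room-temperature development.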
Potency means the concentration at half of the fitted maximal effect.

Row | SMILES | Potency | viability (% of control)
1 | CC1CCC2(OC1)OC1CC3C4CCC5C[C@@H](O[C@@H]6O[C@H](CO[C@@H]7OC[C@@H](O)[C@H](O)[C@H]7O)[C@H](O)[C@H](O)[C@H]6O)CC[C@]5(C)C4CC[C@]3(C)C1C2C (some centres not stated) | inactive | –
2 | O=C(O)c1cc(O[C@@H]2O[C@H](CO)[C@@H](O)[C@H](O)[C@H]2O)ccc1O | inactive | –
3 | CC(=O)O[C@@H]1[C@H]2[C@@H](OC(=O)c3ccccc3)[C@@H](C)C[C@]2(O)[C@H](OC(C)=O)[C@@]2(C)[C@@H]3CC(C)(C)C(=O)[C@]3(OC(C)=O)C[C@@]12C | inactive | –
4 | C[C@@H]1O[C@@H](O[C@H]2[C@H](O[C@H]3[C@H](O[C@H]4CC[C@@]5(C)C(CC[C@]6(C)C5CC=C5[C@@H]7CC(C)(C)CC[C@]7(C(=O)O[C@@H]7O[C@H](CO)[C@@H](O[C@@H]8O[C@@H](C)[C@H](O)[C@@H](O)[C@H]8O)[C@H](O)[C@H]7O)CC[C@]56C)C4(C)C)OC[C@H](O)[C@@H]3O)O[C@H](CO)[C@@H](O)[C@@H]2O)[C@H](O)[C@H](O)[C@H]1O (some centres not stated) | – | 3.73% [at 9.25 µM] (inactive)
5 | C/C(=C\CCC(C)CCO)C(=O)O[C@@H]1[C@@H](O)[C@H](OC2OC=C(C(=O)O)C3CCC(C)(O)C23)O[C@H](CO)[C@H]1O (some centres not stated) | inactive | –
6 | C=C1C[C@]23C[C@H]1[C@@H](O)C[C@H]2[C@@]12C=C[C@H](O)[C@@](C)(C(=O)O1)[C@H]2[C@@H]3C(=O)O | inactive | –
7 | CC1NC(=O)CNC(=O)C(C(C)C)NC(=O)C2CCCN2C(=O)C(C(C)C)NC(=O)C(Cc2c[nH]c3ccccc23)NC1=O (configuration not stated) | inactive | –
8 | C=C[C@@]12COC(=O)C(=C)[C@@H]1[C@@H](O)[C@H](C(=C)C(=O)OC)[C@@H](O)C2 | inactive | –
9 | CC1CC=C2C1CC1(O)C(=O)CC2(C)C1(C)CO (configuration not stated) | inactive | –
10 | CC(=O)O[C@@](C)(C(=O)/C=C/C(C)(C)O)[C@H]1[C@H](O)C[C@@]2(C)[C@@H]3CC=C4[C@@H](C=C(O)C(=O)C4(C)C)[C@]3(C)C(=O)C[C@]12C | 0.317 µM (active) | –
11 | CNc1cc2c(Nc3cccc(Br)c3)ncnc2cn1 | 18.4 µM (active) | –
12 | C[C@@]12CC3(S(=O)(=O)O)OC(O1)[C@]1(COC(=O)c4ccccc4)[C@H]3C[C@]21O[C@@H]1O[C@H](CO)[C@@H](O)[C@H](O)[C@H]1O | inactive | –
13 | CC(C)C(NC(=O)c1ccc2ccccc2n1)C(=O)NC(CC(=O)O)C(=O)COc1c(F)cccc1F (configuration not stated) | inactive | –
14 | CC12CCC(OC3OC(CO)C(O)C(OC4OC(CO)C(O)C(O)C4O)C3O)CC1=CCC1C2CCC2(C)/C(=C3/COC(=O)C3)CCC12O (configuration not stated) | inactive | –
15 | C/C(=C\CO[C@@H]1O[C@H](CO[C@H]2OC[C@](O)(CO)[C@H]2O)[C@@H](O)[C@H](O)[C@H]1O)C(C)(C)O | inactive | –
16 | COC(=O)Cn1nc(-c2cccc(OC)c2)c2ccccc21 | inactive | –
17 | COCCN(C)Cc1ccc2nc3sc(C(=O)N(C)C4CCCCC4)cn3c2c1 | inactive | –
18 | Cc1cc(O)c(C(C)C)cc1Cl | inactive | –
19 | CC(=O)c1c(C)cc(O)cc1O[C@@H]1O[C@H](CO)[C@@H](O)[C@H](O)[C@H]1O | inactive | –
20 | CN(CCCOc1ccc(Cc2ccccc2)cc1)CCC(=O)O | inactive | –
21 | CCOc1ccc(C(Nc2ccccn2)c2ccc3ccc(C)nc3c2O)cc1C (configuration not stated) | 23.1 µM (active) | –
22 | COc1cc(-c2ccc(O)cc2)c(OC)c(O)c1C1=CC(=O)OC1CC(=O)O (configuration not stated) | inactive | –
23 | Nc1c(S(=O)(=O)c2ccccc2)c2nc3ccccc3nc2n1-c1ccc(F)cc1 | inactive | –
24 | CC/C=C\C(O)C(O)C1=C(C)C(=O)C2(O1)C(=O)NC(OC)(C(=O)c1ccccc1)C2O (configuration not stated) | inactive | –
25 | CC(C)C1(O)NC(=O)C(CC2(O)c3ccccc3N3C(=O)C(C)(C)NC32)n2c1nc1ccccc1c2=O (configuration not stated) | inactive | –
26 | COC1CC(O[C@H]2CC[C@]3(C)C4CC[C@@]5(C)C(=O)[C@]4(CC[C@@H]3C2)CC[C@@H]5C2=CC(=O)OC2)OC(C)C1OC1OC(COC2OC(CO)C(O)C(O)C2O)C(O)C(O)C1O (some centres not stated) | 1.1 µM (active) | –
27 | Cc1ccc(-c2ncccn2)c(C(=O)N2C[C@H](COc3ccc(F)cn3)CC[C@H]2C)c1 | inactive | –
